{"source": "PubChem BioAssay AID1159580", "about": "(chemical genetic matrix, 2015)", "assay": "chemical genetic growth profiling, strain panel (AID 1159580);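 also: tested at 20 µM; growth read once vehicle control cultures reached saturation at 30 °C; 1 = growth at the plate median or of vehicle wells; lower values mean less growth of the strain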", "conditions": "S. cerevisiae deletion strains, growth OD", "key": {"[1]": {"conditions": "locus YDL101C, strain DUN1, active compounds read low"}, "[2]": {"conditions": "locus YHR030C, strain SLT2, active compounds read low"}}, "note": "Hit rate of the full screen: of about 5,500 compounds, about 2,000 (36%) were called active. About 18% were inconclusive and are not listed. Some of the results follow. Values without a mark were called inactive. Rule as the data show it: active = normalized growth mostly below about 0.91 (no sharp cut-off); inconclusive = no clear call, values can overlap the other calls; inactive = mostly above about 0.92.", "data": [{"smiles": "COc1nc(N)nc(SC)n1", "values": [{"measurement": "normalized growth", "setting": "locus YAL013W, strain DEP1, active compounds read low", "result": 0.995}, {"measurement": "normalized growth", "setting": "locus YBR229C, strain ROT2, active compounds read low", "result": 1}, {"measurement": "normalized growth", "setting": "locus YCL061C, strain MRC1, active compounds read low", "result": 0.988}, {"measurement": "normalized growth", "setting": "[1]", "result": 1}, {"measurement": "normalized growth", "setting": "locus YDR150W, strain NUM1, active compounds read low", "result": 1}, {"measurement": "normalized growth", "setting": "locus YEL061C, strain CIN8, active compounds read low", "result": 0.989}, {"measurement": "normalized growth", "setting": "locus YGR078C, strain PAC10, active compounds read low", "result": 1.02}, {"measurement": "normalized growth", "setting": "locus YGR229C, strain SMI1, active compounds read low", "result": 0.985}, {"measurement": "normalized growth", "setting": "[2]", "result": 1.05}, {"measurement": "normalized growth", "setting": "locus YHR087W, strain rtc3, active compounds read low", "result": 0.992}, {"measurement": "normalized growth", "setting": "locus YJR043C, strain POL32, active compounds read low", "result": 0.987}, {"measurement": "normalized growth", "setting": "locus YJR075W, strain HOC1, active compounds read low", "result": 0.987}, {"measurement": "normalized growth", "setting": "locus YKL190W, strain CNB1, active compounds read low", "result": 0.974}, {"measurement": "normalized growth", "setting": "locus YLR039C, strain RIC1, active compounds read low", "result": 0.97}, {"measurement": "normalized growth", "setting": "locus YLR058C, strain SHM2 (second series), active compounds read low", "result": 0.989}, {"measurement": "normalized growth", "setting": "locus YLR085C, strain ARP6, active compounds read low", "result": 0.984}, {"measurement": "normalized growth", "setting": "locus YLR262C, strain YPT6, active compounds read low", "result": 0.974}, {"measurement": "normalized growth", "setting": "locus YML094W, strain GIM5, active compounds read low", "result": 1.12}, {"measurement": "normalized growth", "setting": "locus YMR219W, strain ESC1, active compounds read low", "result": 0.993}, {"measurement": "normalized growth", "setting": "locus YMR263W, strain SAP30, active compounds read low", "result": 0.984}, {"measurement": "normalized growth", "setting": "locus YNL128W, strain TEP1, active compounds read low", "result": 0.979}, {"measurement": "normalized growth", "setting": "locus YNL153C, strain GIM3, active compounds read low", "result": 1}, {"measurement": "normalized growth", "setting": "locus YNL298W, strain CLA4 (second series), active compounds read low", "result": 0.98}, {"measurement": "normalized growth", "setting": "locus YNL322C, strain KRE1, active compounds read low", "result": 1}, {"measurement": "normalized growth", "setting": "locus YNR030W, strain Alg12, active compounds read low", "result": 1.02}, {"measurement": "normalized growth", "setting": "locus YOL006C, strain TOP1, active compounds read low", "result": 0.978}, {"measurement": "normalized growth", "setting": "locus YPL055C, strain LGE1, active compounds read low", "result": 1.01}, {"measurement": "normalized growth", "setting": "locus YPL241C, strain CIN2, active compounds read low", "result": 1.14}, {"measurement": "normalized growth", "setting": "locus YPR135W, strain CTF4, active compounds read low", "result": 1.03}]}, {"smiles": "COc1cc(C(=O)Oc2c(Cl)cc(Cl)cc2C=Nc2cccc([N+](=O)[O-])c2)cc(OC)c1OC", "values": [{"measurement": "normalized growth", "setting": "locus YAR019C, strain CDC15, active compounds read low", "result": 0.959}, {"measurement": "normalized growth", "setting": "locus YBL105C, strain PKC1, active compounds read low", "result": 0.971}, {"measurement": "normalized growth", "setting": "locus YBR135W, strain CKS1, active compounds read low", "result": 0.973}, {"measurement": "normalized growth", "setting": "locus YBR136W, strain MEC1, active compounds read low", "result": 0.977}, {"measurement": "normalized growth", "setting": "locus YBR160W, strain CDC28, active compounds read low", "result": 0.98}, {"measurement": "normalized growth", "setting": "locus YDL017W, strain CDC7, active compounds read low", "result": 0.982}, {"measurement": "normalized growth", "setting": "locus YDL028C, strain MPS1, active compounds read low", "result": 0.962}, {"measurement": "normalized growth", "setting": "[1]", "result": 0.985}, {"measurement": "normalized growth", "setting": "locus YDL108W, strain KIN28, active compounds read low", "result": 0.971}, {"measurement": "normalized growth", "setting": "locus YDL132W, strain cdc53, active compounds read low", "result": 0.962}, {"measurement": "normalized growth", "setting": "locus YDL214C, strain PRR2, active compounds read low", "result": "0.607 (active)"}, {"measurement": "normalized growth", "setting": "locus YDR052C, strain DBF4, active compounds read low", "result": 0.987}, {"measurement": "normalized growth", "setting": "locus YDR054C, strain cdc34, active compounds read low", "result": 0.956}, {"measurement": "normalized growth", "setting": "locus YDR226W, strain ADK1, active compounds read low", "result": 0.964}, {"measurement": "normalized growth", "setting": "locus YDR477W, strain SNF1, active compounds read low", "result": "0.626 (active)"}, {"measurement": "normalized growth", "setting": "locus YER123W, strain YCK3, active compounds read low", "result": "0.415 (active)"}, {"measurement": "normalized growth", "setting": "locus YER133W, strain GLC7, active compounds read low", "result": "0.59 (active)"}, {"measurement": "normalized growth", "setting": "locus YFL009W, strain cdc4, active compounds read low", "result": 0.958}, {"measurement": "normalized growth", "setting": "locus YFL029C, strain CAK1, active compounds read low", "result": 0.98}, {"measurement": "normalized growth", "setting": "locus YFR003C, strain YPI1, active compounds read low", "result": 0.976}, {"measurement": "normalized growth", "setting": "locus YFR019W, strain FAB1, active compounds read low", "result": "0.706 (active)"}, {"measurement": "normalized growth", "setting": "locus YFR028C, strain CDC14, active compounds read low", "result": 0.965}, {"measurement": "normalized growth", "setting": "locus YGR040W, strain KSS1, active compounds read low", "result": "0.648 (active)"}, {"measurement": "normalized growth", "setting": "locus YGR052W, strain FMP48, active compounds read low", "result": "0.561 (active)"}, {"measurement": "normalized growth", "setting": "locus YGR092W, strain DBF2, active compounds read low", "result": "0.336 (active)"}, {"measurement": "normalized growth", "setting": "[2]", "result": "0.387 (active)"}, {"measurement": "normalized growth", "setting": "locus YHR079C, strain IRE1, active compounds read low", "result": "0.438 (active)"}, {"measurement": "normalized growth", "setting": "locus YHR082C, strain KSP1, active compounds read low", "result": "0.569 (active)"}, {"measurement": "normalized growth", "setting": "locus YHR205W, strain SCH9, active compounds read low", "result": "0.473 (active)"}, {"measurement": "normalized growth", "setting": "locus YIL147C, strain SLN1, active compounds read low", "result": 0.973}, {"measurement": "normalized growth", "setting": "locus YJL095W, strain BCK1, active compounds read low", "result": "0.473 (active)"}, {"measurement": "normalized growth", "setting": "locus YJL128C, strain PBS2, active compounds read low", "result": 0.921}, {"measurement": "normalized growth", "setting": "locus YJL157C, strain FAR1, active compounds read low", "result": "0.629 (active)"}, {"measurement": "normalized growth", "setting": "locus YJR016C, strain ILV3, active compounds read low", "result": 0.988}, {"measurement": "normalized growth", "setting": "locus YJR066W, strain TOR1 (second series), active compounds read low", "result": 0.801}, {"measurement": "normalized growth", "setting": "locus YJR066W, strain TOR1, active compounds read low", "result": "0.427 (active)"}, {"measurement": "normalized growth", "setting": "locus YKL048C, strain ELM1, active compounds read low", "result": "0.776 (active)"}, {"measurement": "normalized growth", "setting": "locus YKL067W, strain YNK1, active compounds read low", "result": "0.613 (active)"}, {"measurement": "normalized growth", "setting": "locus YKL101W, strain HSL1, active compounds read low", "result": "0.678 (active)"}, {"measurement": "normalized growth", "setting": "locus YKL193C, strain SDS22, active compounds read low", "result": 0.979}, {"measurement": "normalized growth", "setting": "locus YKL203C, strain TOR2, active compounds read low", "result": 0.738}, {"measurement": "normalized growth", "setting": "locus YLR113W, strain HOG1, active compounds read low", "result": "0.577 (active)"}, {"measurement": "normalized growth", "setting": "locus YLR133W, strain CKI1, active compounds read low", "result": "0.621 (active)"}, {"measurement": "normalized growth", "setting": "locus YLR403W, strain SFP1, active compounds read low", "result": "0.51 (active)"}, {"measurement": "normalized growth", "setting": "locus YML070W, strain DAK1, active compounds read low", "result": "0.642 (active)"}, {"measurement": "normalized growth", "setting": "locus YMR001C, strain CDC5, active compounds read low", "result": 0.981}, {"measurement": "normalized growth", "setting": "locus YMR205C, strain PFK2 (second series), active compounds read low", "result": "0.646 (active)"}, {"measurement": "normalized growth", "setting": "locus YMR277W, strain FCP1, active compounds read low", "result": 0.972}, {"measurement": "normalized growth", "setting": "locus YNL006W, strain LST8, active compounds read low", "result": 0.995}, {"measurement": "normalized growth", "setting": "locus YNL020C, strain ARK1, active compounds read low", "result": "0.597 (active)"}, {"measurement": "normalized growth", "setting": "locus YNL161W, strain CBK1, active compounds read low", "result": 0.982}, {"measurement": "normalized growth", "setting": "locus YNL183C, strain NPR1, active compounds read low", "result": "0.54 (active)"}, {"measurement": "normalized growth", "setting": "locus YNL207W, strain RIO2, active compounds read low", "result": 0.966}, {"measurement": "normalized growth", "setting": "locus YNL222W, strain SSU72, active compounds read low", "result": 0.98}, {"measurement": "normalized growth", "setting": "locus YNL307C, strain MCK1 (second series), active compounds read low", "result": "0.566 (active)"}, {"measurement": "normalized growth", "setting": "locus YOL078W, strain AVO1, active compounds read low", "result": 0.978}, {"measurement": "normalized growth", "setting": "locus YOL136C, strain PFK27, active compounds read low", "result": "0.597 (active)"}, {"measurement": "normalized growth", "setting": "locus YOR061W, strain CKA2, active compounds read low", "result": "0.576 (active)"}, {"measurement": "normalized growth", "setting": "locus YOR119C, strain RIO1, active compounds read low", "result": "0.642 (active)"}, {"measurement": "normalized growth", "setting": "locus YOR231W, strain MKK1, active compounds read low", "result": "0.494 (active)"}, {"measurement": "normalized growth", "setting": "locus YOR329C, strain SCD5, active compounds read low", "result": 0.985}, {"measurement": "normalized growth", "setting": "locus YPL031C, strain PHO85, active compounds read low", "result": "0.6 (active)"}, {"measurement": "normalized growth", "setting": "locus YPL153C, strain RAD53, active compounds read low", "result": "0.619 (active)"}, {"measurement": "normalized growth", "setting": "locus YPL204W, strain HRR25, active compounds read low", "result": "0.58 (active)"}, {"measurement": "normalized growth", "setting": "locus YPL209C, strain IPL1, active compounds read low", "result": 0.978}, {"measurement": "normalized growth", "setting": "locus YPL256C, strain CLN2, active compounds read low", "result": "0.481 (active)"}, {"measurement": "normalized growth", "setting": "locus YPR025C, strain CCL1, active compounds read low", "result": 0.973}, {"measurement": "normalized growth", "setting": "locus YPR106W, strain ISR1, active compounds read low", "result": 0.959}, {"measurement": "normalized growth", "setting": "locus YPR111W, strain DBF20, active compounds read low", "result": 0.928}, {"measurement": "normalized growth", "setting": "strain NNK1, active compounds read low", "result": 0.963}, {"measurement": "normalized growth", "setting": "strain TSCII, active compounds read low", "result": 0.982}]}]}
